RORg inh – blocks mouse ROR gamma transcriptional activity; P51450; Drosophila S2 Gal4-RORgamma UAS-luciferase reporter, 20 h; Potency, µM (titrated, usually from 53.6 µM), without a hit: at the highest dose activity change, negative = inhibition, most hits filed as inhibitors; 310,000 tested, 5.4% active; AID 2551; note: nearly all actives have a fitted effect of over 60% in size
Target sequence (P51450 whole entry, looked up, the tested form may be a part): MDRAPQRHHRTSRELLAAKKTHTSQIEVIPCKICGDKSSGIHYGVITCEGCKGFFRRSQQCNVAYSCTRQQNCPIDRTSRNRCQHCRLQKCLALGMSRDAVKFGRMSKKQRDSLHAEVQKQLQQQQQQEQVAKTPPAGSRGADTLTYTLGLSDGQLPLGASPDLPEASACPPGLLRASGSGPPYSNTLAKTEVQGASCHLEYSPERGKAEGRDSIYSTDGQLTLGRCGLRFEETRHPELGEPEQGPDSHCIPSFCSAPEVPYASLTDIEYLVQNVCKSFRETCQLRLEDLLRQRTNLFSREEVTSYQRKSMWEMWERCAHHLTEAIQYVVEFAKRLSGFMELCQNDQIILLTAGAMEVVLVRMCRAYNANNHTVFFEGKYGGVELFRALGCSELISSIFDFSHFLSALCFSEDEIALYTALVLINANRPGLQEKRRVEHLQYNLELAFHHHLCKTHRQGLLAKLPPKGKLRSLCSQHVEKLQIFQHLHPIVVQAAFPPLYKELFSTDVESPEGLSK
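Drosophila S2 cells stably expressing Gal4-DBD/mouse RORγ fusion under metallothionein promoter plus UAS-luciferase; compound 1 h, then 700 uM CuSO4 induction for 20 h at ambient temperature; inhibition read as reduced luminescence.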
Luc counter – blocks Kinase-Glo luciferase, a counter-screen artifact; 200,000 tested, 0.28% active; Kinase-Glo luciferase, ATP luminescence, 8 min; AID 1379; Q27757; Potency, µM (titrated, usually from 38.3 µM), for inactives: top-dose activity change, negative = inhibition, usual class: inhibitors; note: nearly all actives have a fitted effect of over 60% in size
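Luminescence was the read-out, taken after 8-minute incubation at ambient temperature. Luciferase turned over luciferin with 10 uM ATP in imidazole pH 7.2 buffer containing KCl, MgCl2, Tween 20 and BSA.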
VP16 counter – counter-screen for ROR gamma inhibitors: Gal4-VP16 reporter; AID 2546; 310,000 tested, 3.5% active; Drosophila S2 Gal4-VP16 UAS-luciferase, luminescence, 20 h; Potency, µM (series often up to 53.6 µM), for inactives: at the highest dose activity, negative = inhibition, hits mostly inhibitors;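 note: Gal4-VP16 expression switched on by copper sulfate through the metallothionein promoter; nearly all actives have a fitted effect of over 50% in size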
* = called active by the depositor; ? = inconclusive; / = no result given; [ ] = dose if it differs, or a comment. Compounds with a hit are over-represented: about 6.4% of the library has one in this group of screens. Calls come from the whole dose curve; as a rule, active = well fitted curve in the direction sought with a large enough effect; inconclusive = small, poorly fitted or top-dose-only effect, or another doubt; inactive = no such curve, though single readings can be large; an effect the other way counts as inactive or inconclusive. % is set by controls: 0 for no effect and ±100 for the full control effect; potency is the fitted concentration of half-maximal effect.

SMILES | RORg inh | Luc counter | VP16 counter
CC(=O)OCC(=O)[C@]12OC(C)(C)O[C@@H]1C[C@H]1[C@H]3CC=C4C[C@@H](O)CC[C@]4(C)[C@H]3CC[C@]12C | / | -3.7%[7.66 µM] | /
Cc1ccccc1NC(=O)COC(=O)c1ccc(S(C)(=O)=O)c([N+](=O)[O-])c1 | 14.1µM* | 2.1% | ?
C=CCON/C(CCC)=C1\C(=O)C(C(=O)OC)C(C)(C)CC1=NC (configuration not stated) | 12.3% | 0.9% | -20.9%
O=C1OCCC1Sc1nnc(-c2ccc(Cl)cc2Cl)o1 (configuration not stated) | 7.94µM* | / | ?
COc1ccc(CNc2ccc([N+](=O)[O-])cc2C)cc1 | 13.9% | / | 11.0%
COc1cc(/C=N/N=C(N)N)ccc1OCc1ccc(Cl)cc1 | -104.6% | 0.3% | -26.8%[10 µM]
Cc1ccc(O)c(/C=N/NC(=O)C2=NNC(c3ccccc3)(c3ccccc3)C2)c1 | 1.41µM* | -0.4% | 2.82µM*
COc1ccc(N2CCN(C(=O)c3cccc(F)c3)CC2)c([N+](=O)[O-])c1 | -6.9% | 0.4% | -22.2%
COC(=O)C/C=C/[C@@H](C)[C@H](OC)c1c(Br)ccc2c1OCO2 | 7.6% | -0.5% | 1.7%
CCC(C)(C)NC(=O)CN(C(=O)CCC(=O)Nc1nccs1)c1ccccc1C | ? | / | 4.7%
O=C(NCC1CCCO1)c1cccc(Br)c1 (configuration not stated) | 2.9% | 3.0% | 14.7%
Cc1ccn2c(NC3CCCCC3)c(C(C)C)nc2c1 | 7.5% | -0.9% | -1.5%
Cc1ccccc1NC(=O)c1cccc(Cn2cc(Br)c([N+](=O)[O-])n2)c1 | ? | -5.2% | -13.6%
S=c1nc(NCc2cccc(Cl)c2)c2ccccc2[nH]1 | 3.98µM* | / | 8.91µM*
FC(F)(F)Sc1ccc(NC(=S)NCc2ccccc2)cc1 | 12.6µM* | / | ?
CC(=O)c1cccc(NC(=S)N2c3ccccc3CC2C)c1 (configuration not stated) | ? | 8.0% | 1.4%
CCNc1nc(NCC)nc(N/N=C/c2cc(OC)c(OC)c(OC)c2)n1 | ? | / | 0.0%
COc1cccc(-c2csc(N3CCN(C(=S)Nc4ccccc4)CC3)n2)c1 | 6.31µM* | 0.4% | ?
CC(C1CC2CCC1C2)N1CC(O)=C(c2nc3ccccc3[nH]2)C1=N (configuration not stated) | 8.91µM* | / | ?
CCN1C(=O)/C(=C\c2cccn2-c2ccc([N+](=O)[O-])cc2)N(CC)C1=S | -5.3% | -0.2% | ?
Cc1ccn2c(NC3CCCC3)c(-c3ccccn3)nc2c1 | 3.55µM* | 2.2% | -17.0%[10 µM]
COc1ccc(-c2cn(Cc3ccc4c(c3)C(=O)c3ccccc3C4=O)nn2)cc1 | -4.9% | / | -3.1%
O=C(Oc1ccccc1)N1CCC2(CC1)CN(c1ncccn1)C2 | 3.7% | -1.2% | ?
C#CC[N+](C)(C)CCCCCCCC | 5.7%[10 µM] | -3.1% | -1.2%
Cc1csc(=O)n1CC(=O)OCC(=O)Nc1cc(Cl)ccc1[N+](=O)[O-] | -15.5% | / | -0.1%
SMILES | RORg inh | Luc counter | VP16 counter
Cc1ccc(Cl)cc1NC(=O)CSC(N)=O | ? | 2.7% | ?
Cc1ccsc1/C=N/NC(=O)C(=O)NCC(C)C | ? | -15.9% | -15.3%
COc1ccc([C@H]2Oc3cc(O)cc(O)c3C(=O)C2[C@@H]2C(=O)c3c(O)cc(O)cc3O[C@@H]2c2ccc(OC)cc2)cc1 (some centres not stated) | -89.8% | / | 22.4µM*
COc1cccc(-c2ccc3ncnc(NCc4ccccc4)c3c2)c1 | -0.4% | / | -18.6%
CN=c1scc(-c2ccco2)n1/N=C/c1ccc(O)c(O)c1 | 0.0891µM* | -7.6% | 0.708µM*
COC(=O)c1ccccc1NC(=S)NC(NC(=O)COc1ccccc1)C(Cl)(Cl)Cl (configuration not stated) | 5.62µM* | -2.9% | ?
Cc1ccc(-c2nnc(-c3ccccc3)o2)cc1 | ? | -25.9% | 10µM*
O=C1c2c(O)cc(O)cc2O[C@H](c2ccc(O)c(O)c2)C1O (some centres not stated) | -1.6% | / | -2.9%
C[N+](C)(C)CCCSc1nc2ccccc2[nH]1 | / | -1.0%[7.66 µM] | /
CCOC(=O)C1CCN(S(=O)(=O)c2cc(Br)cc3c2N(C(=O)C2CC2)CC3)CC1 | -8.5% | -2.1% | ?
NC(=O)NC(=O)COC(=O)c1cccc(NS(=O)(=O)/C=C/c2ccccc2)c1 | 38.7% | 3.7% | 7.2%
O=S(=O)(c1ccc(NC(=S)N/N=C/c2ccc(Oc3ccccc3)cc2)cc1)N1CCOCC1 | 0.501µM* | -2.2% | -6.0%
CC12CCC(=O)N1C(C(=O)OCC(=O)Nc1ccc(Cl)c(Cl)c1)CS2 (configuration not stated) | 0.1% | 7.7% | -6.9%
CN(C#N)c1nc(Cl)nc(Nc2cccc(Cl)c2)n1 | -15.9% | 1.9% | 4.1%
CC(C)(C)CC(=O)NC(=S)N1CCCCCC1 | 7.94µM* | 0.6% | ?
CCC(=O)NNc1nc2c(Cl)cccc2s1 | ? | 5.0% | 5.7%
Cc1cc(=O)oc2cc(OCC(=O)Nc3ccc(N4CCC(C)CC4)cc3)ccc12 | -26.1% | / | -7.6%
Cn1c(=O)c2c(nc(N/N=C/c3cccs3)n2C)n(C)c1=O | 27.9% | / | 18.1%
Cn1c(-c2sccc2OCc2ccc(Cl)cc2Cl)n[nH]c1=S | 2.82µM* | -2.1% | 7.08µM*
CCOC(=O)c1nn(-c2ccc(C)c(C)c2)c(=O)c(C#N)c1C | -22.8%[1.91 µM] | / | -1.8%
Cc1sc2ncnc(SCC(=O)c3ccc(Cl)s3)c2c1C | 36.9% | -3.2% | -10.2%
Brc1ccccc1/C=N/Nc1ccc2ccccc2n1 | 0.316µM* | -2.2% | 8.91µM*
O=S(=O)(c1ccc(NC(=S)N/N=C/c2ccc(N3CCOCC3)cc2)cc1)N1CCOCC1 | ? | -1.3% | 6.31µM*
CCc1cccc2nc3c(c([Si](C)(C)C)c12)Cn1c-3cccc1=O | 41.6% | -0.6% | 1.3%
CCN(CC)c1ccc(/C=C2\SC(=O)N(C(C)C)C2=O)o1 | 3.55µM* | / | 4.47µM*
SMILES | RORg inh | Luc counter | VP16 counter
O=C(CC(c1ccco1)S(=O)(=O)c1ccccc1)c1ccc(F)cc1 (configuration not stated) | 2.51µM* | -1.9% | 11.2µM*
O=c1c2c([N+](=O)[O-])cc([N+](=O)[O-])cc2sn1-c1ccc(Br)cc1 | 8.91µM* | 5.2% | 10µM*
CCOc1ccc(/C=N/NC(=O)c2c(-c3ccccc3)noc2C)cc1 | ? | -0.7% | ?
O=C(Nc1nnc(SCc2ccc(F)cc2)s1)c1cccnc1Cl | -16.7% | 4.8% | -12.6%
O=C(NC(=S)N(CCc1ccccc1)CCc1ccccc1)c1ccco1 | 0.112µM* | 3.0% | 0.0447µM*
COc1cc(OC)cc(-c2nc(-c3cccs3)no2)c1 | 23.9% | -5.8% | -22.0%
Cc1ccc(-c2csc(NC(=O)c3ccc(Br)cc3)c2C(=O)O)cc1 | 6.8% | / | -3.9%
Cc1cccc(NC(=S)NNC(=O)c2ccccc2OC(F)F)c1 | ? | -0.9% | ?
CCOC(=O)c1c(NC(=O)CSc2nncs2)sc(C)c1-c1ccccc1 | -24.8% | -1.5% | 0.447µM*
CCCCS(=O)(=O)N1CCC(C(=O)Oc2ccc(Cl)cc2)CC1 | -7.8% | / | -2.6%
C(=C\c1nc(N2CCCC2)c2ccccc2n1)/c1ccccc1 | 44.2% | -3.4% | -6.9%
CC(C)(C)C(=O)/C(C#N)=C/c1cccs1 | 2.1% | / | -12.7%
COc1ccc(Br)cc1/C=N/n1c(C)nc2ccccc2c1=O | 17.0% | / | -0.4%
Cc1cc(NC(=O)NC(=O)c2ccc(F)cc2F)n[nH]1 | 8.91µM* | -6.7% | ?
Cc1cccnc1NC(=S)NCCc1ccccc1 | 2.82µM* | -4.7% | 10µM*
CCOc1ccc(NC(=S)NC(=O)Cc2ccccc2)cc1 | 3.98µM* | / | 10µM*
CCOCCn1c(COc2ccc(C)cc2)nc2ccccc21 | ? | -0.3% | 5.2%
CC(NC(=O)CN(c1ccc(Cl)cc1)S(C)(=O)=O)c1ccccc1 (configuration not stated) | 1.9% | / | -4.6%
O=C(CCS(=O)(=O)c1cccc2nonc12)Nc1ccc(Br)cc1 | ? | / | 29.7%
